According to PMC5540273 (PLoS ONE, 2017):
Like-named read-outs stand apart in the source and are kept apart here.

Key:
[1] = test system: CSNK1G1; conditions: concentration: 1 μM, replicates: in singlicate; n = 1
[2] = test system: CSNK1G2; conditions: concentration: 1 μM, replicates: in singlicate; n = 1
[3] = test system: CSNK1G3; conditions: concentration: 1 μM, replicates: in singlicate; n = 1
[4] = test system: CSNK2A1; conditions: n = 1
[5] = test system: CSNK2A2; conditions: n = 1
[6] = test system: T1, CTK; conditions: concentration: 1 μM, replicates: in singlicate; n = 1
T1 construct: gene MATK

[7] = test system: DAPK1; conditions: concentration: 1 μM, replicates: in singlicate; n = 1
[8] = test system: DAPK2; conditions: concentration: 1 μM, replicates: in singlicate; n = 1
[9] = test system: DAPK3; conditions: concentration: 1 μM, replicates: in singlicate; n = 1
[10] = test system: T2, DCAMKL1; conditions: concentration: 1 μM, replicates: in singlicate; n = 1
T2 construct: gene DCLK1

[11] = concentration: 1 μM, replicates: in singlicate
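Note: KINOMEscan kinase panel screen.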

Row | Structure (SMILES) | %Inh [1] | %Inh [2] | %Inh [3] | %Inh [4, 11] | %Inh [5, 11] | %Inh [6] | %Inh [7] | %Inh [8] | %Inh [9] | %Inh [10] | %Inh ([4]; 1 µM) | %Inh ([5]; 1 µM)
1 | Nc1ncnc2scc(-c3ccc(NC(=O)Cc4cc(F)ccc4F)cc3)c12.O=C(O)C(F)(F)F [SB-731254-M] | 26% | 36% | 40% | 13% | 14% | 67% | 0% | 100% | 100% | 27% |  | 
2 | COc1cccc(NC(=O)NCCNc2ccnc(Nc3ccc(F)cc3)n2)c1 [GSK1379879] | 0% | 0% | 23% | 0% | 7% | 0% | 0% | 0% | 17% | 9% |  | 
3 | c1ccc(Oc2ccc(Nc3ccnc4cc(-c5ccc(CN6CCCCC6)o5)ccc34)cc2)nc1 [GW567143] | 0% | 6% | 3% | 15% | 12% | 5% | 0% | 0% | 0% | 4% |  | 
4 | COc1cc(Nc2nccc(N3CCC(NC(=O)Nc4ccc5c(c4)OCO5)C3)n2)cc(OC)c1OC (stereo not drawn) [GSK1379766] | 10% | 0% | 4% | 4% | 16% | 0% | 5% | 0% | 7% | 7% |  | 
5 | CCn1cnc2c(NCc3ccccc3)ncnc21 [SKF-96418] | 0% | 0% | 0% | 0% | 0% | 34% | 0% | 0% | 11% | 33% |  | 
6 | Cn1cc(-c2cnc(N)c3c(-c4ccc5c(c4)CCN5C(=O)Cc4ccccc4)csc23)cn1 [GSK2593074] | 21% | 7% | 22% |  |  | 62% | 38% | 21% | 7% | 0% | 0% | 1%
7 | CN(C)CCNS(=O)(=O)c1ccc(-c2ccnc3[nH]ccc23)cc1 [GSK977620] | 0% | 0% | 5% | 30% | 11% | 0% | 76% | 44% | 88% | 18% |  | 
8 | CN(c1ccc2c(c1)nc(NCc1ccccc1)n2C)c1ccnc(Nc2ccc(CS(C)(=O)=O)cc2)n1.Cl [GW811603] | 0% | 4% | 0% | 16% | 8% | 5% | 13% | 0% | 0% | 0% |  | 
9 | Cc1ccc(-c2ccc3occ(-c4ccc(S(C)=O)cc4)c3c2)nn1 (stereo not drawn) | 0% | 0% | 0% | 0% | 10% | 0% | 0% | 0% | 0% | 4% |  | 
10 | COC(=O)Nc1nc2cc(Oc3ccc(NC(=O)Nc4cccc(SC)c4)cc3)ccc2[nH]1.Cl [GW697999] | 6% | 0% | 1% | 0% | 0% | 0% | 0% | 43% | 1% | 21% |  | 
11 | O=C(Nc1c(F)cccc1F)c1cc(C(=O)c2ccccc2F)c[nH]1 [GSK1326180] | 0% | 0% | 21% | 0% | 0% | 0% | 0% | 4% | 4% | 0% |  | 
12 | COC(=O)Nc1nc2ccc(Oc3ccc(CC(=O)Nc4cc(C(F)(F)F)ccc4F)cc3)cc2[nH]1 [GW680903] | 0% | 0% | 14% | 0% | 0% | 0% | 0% | 0% | 0% | 11% |  | 
13 | CCn1c(-c2nonc2N)nc2c(-c3ccccc3)ncc(OCCCN)c21.O=C(O)C(F)(F)F.O=C(O)C(F)(F)F [GSK260205] | 10% | 0% | 29% | 22% | 31% | 0% | 10% | 2% | 25% | 0% |  | 
14 | Cl.N#CCc1ccc(Nc2nccc(Nc3ccc(Oc4ccccc4)cc3)n2)cc1 [GW639905] | 1% | 0% | 8% | 0% | 9% | 28% | 0% | 60% | 40% | 12% |  | 
15 | Fc1cc(Cl)ccc1Nc1ccnc2cc(-c3ccc(CN4CCSCC4)o3)ccc12 [GW560106] | 0% | 0% | 14% | 0% | 100% | 0% | 0% | 0% | 11% | 7% |  | 
16 | COc1ccc(C)c(Nc2ccnc(Nc3ccc(-c4cnc[nH]4)cc3)n2)c1.Cl [GW784041] | 15% | 0% | 8% | 0% | 5% | 0% | 7% | 10% | 6% | 7% |  | 
17 | CN(c1ccc(NC(=O)N2CCN(CCCN3CCOCC3)CC2)cc1)c1ccnc(Nc2ccc(CS(C)(=O)=O)cc2)n1.Cl [GW830899] | 19% | 6% | 5% | 0% | 0% | 0% | 4% | 0% | 0% | 0% |  | 

Row | Structure (SMILES) | %Inh [1] | %Inh [2] | %Inh [3] | %Inh [4, 11] | %Inh [5, 11] | %Inh [6] | %Inh [7] | %Inh [8] | %Inh [9] | %Inh [10] | %Inh ([4]; 1 µM) | %Inh ([5]; 1 µM)
18 | COc1cc(Nc2nccc(N3CCC(NS(=O)(=O)c4ccc(NC(C)=O)cc4)CC3)n2)cc(OC)c1OC [GSK1379825] | 0% | 0% | 0% | 8% | 2% | 0% | 0% | 0% | 8% | 0% |  | 
19 | CC(C)(C)c1ccc(C(=O)Nc2cn3cc(-n4ccnc4)ccc3n2)cc1 | 0% | 12% | 0% | 0% | 7% | 24% | 0% | 16% | 2% | 29% |  | 
20 | O=C(Nc1n[nH]c2nc(-c3ccccc3)ccc12)C1CC1 [SB-708999] | 0% | 0% | 68% | 23% | 75% | 0% | 0% | 11% | 4% | 4% |  | 
21 | O=C(Nc1n[nH]c2nc(-c3ccccc3O)ccc12)C1CC1 [SB-711880] | 0% | 0% | 28% | 49% | 84% | 36% | 12% | 0% | 21% | 22% |  | 
22 | O=C(O)C(F)(F)F.O=c1[nH]ccc2nc(N[C@@H]3CCNC3)nc(Nc3cc(Cl)cc(Cl)c3)c12 [GSK2188764] | 77% | 94.2% | 95.1% | 98.9% | 100% | 0% | 97.3% | 97.4% | 100% | 86% |  | 
23 | Cc1ccc(O)cc1Nc1ccnc2ccc(C(C)(C)C)cc12 [GW856805] | 19% | 5% | 0% | 1% | 7% | 21% | 13% | 8% | 7% | 2% |  | 
24 | Cl.Cl.NCC(NC(=O)c1cc(-c2cccnc2)c(-c2ccnc3[nH]ccc23)s1)c1ccccc1 (stereo not drawn) [GSK1323434] | 39% | 63% | 68% | 32% | 40% | 0% | 59% | 21% | 27% | 21% |  | 
25 | Cn1cc(-c2ccc3c(c2)CCN3C(=O)Cc2cc(F)cc(C(F)(F)F)c2)c2c(N)ncnc21 [GSK2635225] | 22% | 12% | 15% | 2% | 0% | 0% | 21% | 6% | 19% | 3% |  | 
26 | CNc1nccc(-c2ccc3c(N)n[nH]c3c2)n1 [GSK2206003] | 14% | 0% | 33% | 43% | 62% | 0% | 29% | 31% | 39% | 0% |  | 
27 | Cc1ccc(NC(=O)c2cccc(N3CCCCC3)c2)cc1-c1ccc(C(=O)NCC2CC2)cc1 [GSK1917008] | 8% | 0% | 24% | 29% | 10% | 17% | 0% | 0% | 29% | 16% |  | 
28 | O=C(O)C(F)(F)F.O=c1[nH]ccc2nc(N[C@@H]3CCNC3)nc(Nc3ccc4c(c3)S(=O)(=O)CC4)c12 [GSK2181306] | 85% | 87% | 94.4% | 99.2% | 99.9% | 16% | 99.5% | 97.8% | 99.6% | 95.7% |  | 
29 | Cc1cc(-c2c(-c3ccc(F)cc3)ncn2CCCN2CCOCC2)nc(N)n1 [SB-222517] | 0% | 8% | 0% | 0% | 0% | 0% | 0% | 21% | 38% | 40% |  | 
30 | Cc1cccc(Nc2nc(N[C@H]3CCCC[C@H]3N)ncc2C(N)=O)c1.Cl [GSK986310] | 21% | 0% | 37% | 36% | 25% | 0% | 86% | 70% | 59% | 32% |  | 
31 | CSc1ccc(NC2=C(c3ccc(Cl)cc3)C(=O)NC2=O)cc1 [SB-317658] | 0% | 15% | 0% | 0% | 25% | 19% | 0% | 0% | 0% | 0% |  | 
32 | CN(C)c1ncnc2nc[nH]c12 [SKF-31736] | 3% | 0% | 0% | 0% | 5% | 36% | 7% | 3% | 20% | 32% |  | 
33 | CCOc1nccc(-c2c(-c3ccc(F)cc3)ncn2C2CCNCC2)n1 [SB-249175] | 0% | 32% | 0% | 56% | 65% | 0% | 0% | 0% | 0% | 25% |  | 
